Bioassay records deposited in PubChem by Buhrlage Lab, Dana-Farber Cancer Institute and Novartis Institutes for BioMedical Research (Cambridge, Mass).
In the library only some 4.9% were active in any assay of this set; here they are far more common.
OTUD3 inh: inhibitors of human OTUD3 deubiquitinase; purified OTUD3, Ub-rhodamine fluorescence, 2 h; hit rate 0.7% among 47,000; inhibition, % at 25 µM; OTU domain-containing protein 3 (Homo sapiens), Q5T2D3
USP10 block: inhibitors of human USP10 deubiquitinase; Ubiquitin carboxyl-terminal hydrolase 10 (Homo sapiens), Q14694; purified USP10, Ub-rhodamine fluorescence, 60 min; inhibition, % at 20 µM; hit rate 1.1% among 47,000; AID 1645856, 2021
UCHL1 inh: inhibitors of human UCHL1 deubiquitinase; Ubiquitin carboxyl-terminal hydrolase isozyme L1 (Homo sapiens), P09936; purified UCHL1, Ub-rhodamine cleavage fluorescence; inhibition, % at 20 µM; hit rate 0.2% among 47,000; AID 1645859, 2021
USP7 block: inhibitors of human USP7 deubiquitinase | inhibition, % at 20 µM | hit rate 0.3% among 47,000 | purified USP7, Ub-rhodamine cleavage fluorescence | Ubiquitin carboxyl-terminal hydrolase 7 (Homo sapiens), Q93009 | AID 1645854, 2021
Target sequence (Q93009 whole entry, looked up): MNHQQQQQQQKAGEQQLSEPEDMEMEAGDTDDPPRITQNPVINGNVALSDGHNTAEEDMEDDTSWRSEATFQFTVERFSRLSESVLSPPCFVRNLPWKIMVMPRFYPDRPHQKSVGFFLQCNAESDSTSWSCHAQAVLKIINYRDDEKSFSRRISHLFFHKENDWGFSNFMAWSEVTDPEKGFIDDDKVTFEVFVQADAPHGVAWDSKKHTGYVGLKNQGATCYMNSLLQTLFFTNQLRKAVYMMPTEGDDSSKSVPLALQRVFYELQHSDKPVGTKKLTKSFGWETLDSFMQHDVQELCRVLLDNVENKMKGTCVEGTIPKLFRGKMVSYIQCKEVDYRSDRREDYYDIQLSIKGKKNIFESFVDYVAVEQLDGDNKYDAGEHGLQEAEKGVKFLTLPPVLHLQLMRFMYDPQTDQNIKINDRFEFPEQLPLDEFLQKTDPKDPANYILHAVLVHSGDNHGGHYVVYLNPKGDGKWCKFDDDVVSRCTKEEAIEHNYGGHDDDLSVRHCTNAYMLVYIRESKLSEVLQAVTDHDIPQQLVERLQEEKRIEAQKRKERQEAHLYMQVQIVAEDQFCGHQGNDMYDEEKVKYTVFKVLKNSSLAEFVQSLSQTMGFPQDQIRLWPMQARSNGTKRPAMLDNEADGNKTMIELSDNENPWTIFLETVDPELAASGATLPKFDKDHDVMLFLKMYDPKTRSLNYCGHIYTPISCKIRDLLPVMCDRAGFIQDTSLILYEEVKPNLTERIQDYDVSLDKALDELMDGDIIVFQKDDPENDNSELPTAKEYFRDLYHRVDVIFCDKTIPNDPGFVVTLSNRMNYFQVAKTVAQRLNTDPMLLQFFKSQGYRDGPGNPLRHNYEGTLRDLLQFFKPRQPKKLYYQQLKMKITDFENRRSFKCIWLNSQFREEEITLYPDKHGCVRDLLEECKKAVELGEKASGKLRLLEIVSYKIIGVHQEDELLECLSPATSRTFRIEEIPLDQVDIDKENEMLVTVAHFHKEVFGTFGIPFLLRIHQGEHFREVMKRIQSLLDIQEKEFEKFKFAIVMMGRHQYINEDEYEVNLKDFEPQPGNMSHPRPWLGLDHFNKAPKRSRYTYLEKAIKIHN
USP8 inh: inhibitors of human USP8 deubiquitinase; Ubiquitin carboxyl-terminal hydrolase 8 (Homo sapiens), P40818; purified USP8, Ub-rhodamine cleavage fluorescence, 30 min; inhibition, % at 20 µM; hit rate 4.2% among 47,000
* marks the source's active call; other numbers are inactive results; x = not tested or not shown. Rule as the data show it: active = inhibition above about 30%; inactive = the rest.

SMILES	OTUD3 inh	USP10 block	UCHL1 inh	USP7 block	USP8 inh
COc1ccccc1CN(CCCn1ccnc1)CC1CCOC1 (stereo not drawn)	10	4	-1	1	36*
CC(OC(=O)c1c2c(nc3ccccc13)CCCCC2)C(=O)Nc1ccc2ccccc2c1 (stereo not drawn)	43*	13	4	10	35*
O=S(=O)(c1cccc2cccnc12)N1CCN(c2ccc(F)cc2)CC1	16	5	5	8	56*
Cc1cc(O)c2c3c(c(O)cc2c1)C(=O)c1c(O)cccc1C3=O	67*	7	67*	60*	-14
Cc1ccc2c(c1)[nH]c1c(N3CCc4ccccc4C3)ncnc12	-1	3	7	6	35*
CC(=O)c1ccc(NC(=O)C2CC(=O)Nc3nc(SCc4ccccc4)nn32)cc1 (stereo not drawn)	8	30*	2	3	15
CCOC(=O)c1cc2c(ccn2C)n1Cc1cccc2ccccc12	-1	-7	2	-3	87*
CN1CCN(CCCNC(=O)c2cc3c(s2)-c2ccsc2CC3)CC1	-10	-4	-1	-3	1
O=C(Nc1ccccc1Cc1ccccc1)c1nc2n(n1)-c1ccccc1S(=O)(=O)N2	9	46*	4	17	59*
O=C(CCCn1c(=O)[nH]c2ccc(Br)cc2c1=O)N1CCc2ccccc2C1	6	6	6	-13	9
Cc1nn(-c2ccccc2)c2c1C1(C(=O)Nc3ccccc31)N1C(=N2)Sc2ccccc21 (stereo not drawn)	10	6	10	83*	15
CC(=O)NC(Cc1c[nH]c2ccccc12)C(=O)OCc1ccc(C#N)cc1 (stereo not drawn)	0	-1	0	-7	-1
CCOc1ccc2c(c1)c(=O)c(C(=O)c1ccccc1)cn2CC(=O)Nc1ccccc1	-5	29	4	27	43*
Cc1cc(C)c(NC(=O)Cn2c(SCc3cccc(F)c3)nc3cccnc32)c(C)c1	18	12	3	22	57*
CN1CC(=O)N(C2CCNC2)Cc2c(NC3Cc4ccccc4C3)ncnc21 (stereo not drawn)	1	-3	2	1	12
COc1ccc(-c2cc(C(C)=O)c(C)n2CCC(=O)Nc2ccc(C)cn2)cc1	-38	-3	0	1	-19
CC(=O)c1cccc(S(=O)(=O)N2CCC(C(=O)Oc3ccc(-c4nnco4)cc3)CC2)c1	20	10	8	2	39*
c1cc2c(cc1-c1nnc(C3(c4ccc5c(c4)OCO5)CCOCC3)o1)OCCO2	3	5	5	3	-1
O=S1(=O)CCC(S(=O)(=O)Nc2ccc(OCc3ccc(Cl)cc3)cc2)C1 (stereo not drawn)	6	0	1	-3	57*
COc1ccccc1CN1C[C@H]2NC(=O)c3ccccc3C(=O)[C@@]2(C)C1	-5	0	0	-4	3
COc1ccccc1CN1CCC([C@@H]2C[C@H](C(F)(F)F)n3ncnc3N2)CC1	5	1	1	6	15
COc1ccc(C)cc1NC(=O)Nc1nnc(CC(=O)NCc2ccccc2)s1	2	19	3	14	38*
Cc1ccc(S(=O)(=O)Nc2cc(C(F)(F)F)ccc2Oc2ccc(C)c3c2CCC3)cc1	4	19	8	16	20
Cc1ccc(Cn2c(C(=O)Nc3cccnc3)cc3sccc32)cc1	7	3	2	8	43*
Cc1noc(-c2ccc(-n3cnc(C(=O)NC4CCCCCC4)c3)nc2)n1	9	0	2	6	35*
SMILES	OTUD3 inh	USP10 block	UCHL1 inh	USP7 block	USP8 inh
COc1ccccc1NC(=O)CSC1=NC2(CCCCC2)Nc2ccccc21	-17	0	6	1	84*
COc1cccc(CNC(=O)CSc2ncnc3c2sc2cccc(F)c23)c1	-136	-6	-24	-23	-6
O=C(Nc1ccc(F)cc1)c1ccc(N2CCCCS2(=O)=O)cc1Cl	6	1	-2	-1	0
COc1ccc(C(=O)Nc2cnc(-c3ccccc3)nc2)cc1	-7	10	0	2	92*
CCOC(=O)N1CCN(S(=O)(=O)c2ccc(C(=O)Nc3ccc(OC)c4ccccc34)cc2)CC1	-12	5	4	6	56*
O=C(COc1nsnc1N1CCOCC1)Nc1ccc(F)c(F)c1	2	1	2	-4	-22
COc1ccc(-c2nnc(SCC(=O)Nc3ccc4[nH]c(=O)[nH]c4c3)n2C)cc1	10	-2	1	7	38*
CCn1nccc1-c1cccc(-c2noc(CNC(=O)Cc3ccccc3)n2)c1	3	1	3	4	5
CC(=O)c1cccc(NC(=O)c2cc(-c3cccnc3)n[nH]2)c1	-2	7	5	1	4
CC(C)NC(=O)Cn1cnc2cc3c(cc21)OCCCO3	-5	-1	-4	-3	-6
O=S(=O)(c1ccccc1)N1C[C@H]2CN(CC3CCCC3)C[C@H]2C1	-6	-1	-3	0	-6
CN(Cc1ccccc1Cl)C(=O)c1cccc(N2CCCS2(=O)=O)c1	-9	0	-5	-7	-1
O=C(Cc1n[nH]c(Cc2ccc(F)cc2)n1)NC1CCCCCC1	1	-2	0	-27	42*
Cc1cc(C)cc(NC(=O)c2ccc(-c3nc4cccnc4n(C(C)C)c3=O)cc2)c1	20	4	2	2	23
O=C(NCc1ccccc1Cl)C1CCn2c(nc3ccccc32)C1 (stereo not drawn)	-2	-3	-2	-4	-1
COc1ccc(CN(C(=O)c2nc3n(n2)-c2ccccc2S(=O)(=O)N3)C2CC2)cc1	5	14	-1	3	5
COCCN(C(=O)Cc1ccccc1)c1nc(-c2ccc(OC)cc2)cs1	-2	5	1	2	-56
N#Cc1cccc(NC(=O)COC(=O)c2n[nH]c3ccccc23)c1	-34	31*	4	17	28
Cc1ccc(CNc2nc(-c3cccnc3)nn2S(C)(=O)=O)cc1	4	1	3	-2	3
Cc1ccc(NC(=O)Cc2nnc3c(-c4nc(C5CC5)no4)cccn23)cc1F	7	54*	31*	53*	93*
O=S(=O)(c1cccc2cccnc12)N1CCCC1c1ccc(F)cc1 (stereo not drawn)	7	0	2	-7	5
CN(C(=O)c1cccc2cccnc12)c1nc2c(s1)CCc1occc1-2	17	-1	3	3	64*
